Reference: PubChem BioAssay (NCI)
About 83,000 compounds went through this panel and 20% of them were active in at least one assay; those are over-represented in the sample as a whole.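 In brief: 96-well plates, 48 h treatment, single concentration, percent growth endpoint.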 Active and inactive are the calls of the source. Rule for the calls: active = growth percent below 10; inactive = the rest.

Key:
Experiment in all cases: NCI-60 one-dose screen, 48 h (100 = growth as untreated, 0 = no growth, -100 = all killed)
Settings in all cases: 10 µM unless noted
[1] = system: DU-145 prostate
[2] = system: K-562 leukemia
[3] = system: MALME-3M melanoma
[4] = system: MDA-MB-231 breast
[5] = system: RXF 393 renal
[6] = system: SF-268 CNS
[7] = system: SF-295 CNS
[8] = system: SF-539 CNS
[9] = system: UACC-257 melanoma
[10] = system: M14 melanoma
[11] = system: HCT-15 colon
[12] = system: HT29 colon
[13] = system: SNB-75 CNS
[14] = system: SNB-19 CNS
[15] = system: U251 CNS
[16] = system: PC-3 prostate
[17] = system: SK-MEL-5 melanoma
[18] = system: UACC-62 melanoma
[19] = system: LOX IMVI melanoma
[20] = system: SK-MEL-28 melanoma

Measured: growth

O=[N+]([O-])c1ccc(OCCO)cc1
inactive: [1] 107% | [2] 78.8% | [3] 107% | [4] 114% | [5] 105% | [6] 100% | [7] 105% | [8] 108% | [9] 104% | [10] 109% | [11] 101% | [12] 108% | [13] 103% | [14] 101% | [15] 104% | [16] 87.2% | [17] 109% | [18] 96.9% | [19] 97.8% | [20] 114%

COc1ccc(/C=c2\nc3n(-c4ccccc4)c4nc5c6c(sc5c(=N)n4n-3c2=O)CCCC6)cc1
inactive: [1] 104% | [2] 67.2% | [3] 97.4% | [4] 59.9% | [5] 98.4% | [6] 88.8% | [7] 98.4% | [8] 94.9% | [9] 106% | [10] 96.7% | [11] 40.7% | [12] 109% | [13] 42.9% | [14] 84.9% | [15] 87.5% | [16] 63.5% | [17] 70.8% | [18] 74.1% | [19] 91.2% | [20] 102%

COc1ccc(N2CCN(c3nc(-c4cc(OC)c(OC)c(OC)c4)nc4ccccc34)CC2)cc1
inactive: [1] 93.5% | [2] 79.1% | [3] 108% | [4] 71% | [5] 92.6% | [6] 87.7% | [7] 95.2% | [8] 96.9% | [9] 102% | [10] 71.3% | [11] 61.8% | [12] 81.5% | [13] 84.5% | [14] 93.5% | [15] 96.1% | [16] 41.3% | [17] 46.4% | [18] 56% | [19] 79.3% | [20] 87.1%

CCN(CC)Cc1cccc(C(=O)OC)c1
inactive: [1] 111% | [2] 110% | [3] 95.3% | [4] 100% | [5] 105% | [6] 104% | [7] 97.8% | [8] 94% | [9] 73.4% | [10] 91.7% | [11] 102% | [12] 106% | [13] 87.9% | [14] 101% | [15] 96.3% | [16] 78.1% | [17] 97.1% | [18] 103% | [19] 94.1% | [20] 104%

Cc1ccc(NCCN(C)C)c2c(=O)c3ccccc3sc12
inactive: [1] 23.8% | [2] 21.3% | [3] 76.4% | [4] 24.3% | [6] 17.1% | [7] 29.4% | [8] 30.8% | [13] 41.2% | [14] 20.2% | [15] 10.8% | [16] 36.2%
active: [5] 2.41% | [9] 1.5% | [10] 5.06% | [11] 6.89% | [12] -38.3% | [17] -73.6% | [18] -5.6% | [19] -41.6% | [20] 2.84%

CCCCn1c(=O)c2c(nc3n2CCCN3CCc2ccc(OCC(=O)NCCN(CC)CC)cc2)n(CCCC)c1=O
inactive: [1] 66.1% | [4] 14.4% | [5] 47.2% | [6] 63.2% | [8] 54.7% | [13] 44.6% | [14] 65.3% | [15] 24.6% | [16] 47.7% | [17] 28.3% | [18] 20.7% | [19] 11%
active: [2] -6.6% | [3] -52.9% | [7] -22.3% | [9] -39% | [10] -79.2% | [11] 1.38% | [12] 5.96% | [20] -36.4%

CN(C)CCC=C1c2ccccc2C(C)(C)c2ccccc21
inactive: [1] 35.9% | [2] 32.7% | [3] 78.9% | [4] 75% | [5] 66.4% | [6] 95.9% | [7] 67.2% | [8] 61.2% | [9] 24.2% | [10] 11.6% | [11] 83.9% | [12] 30.5% | [13] 79.3% | [14] 86.1% | [15] 78.9% | [16] 55.5% | [17] 64.3% | [18] 71.2% | [19] 69.6% | [20] 54.5%
